Shown are actives, neighbours in structure and some others; about 2.4% of the full set was active somewhere.
CHT PAM: human CHT allosteric activation | Q9GZV3 | CHT-expressing cells, membrane potential dye, choline EC20; hits give high values; LV-AA mutant CHT in HEK293 cells | B-score at 10 µM | hit rate 0.49% among 310,000 | AID 488977;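 active = initial fluorescence not abnormally high and integrated response B-score, plate-corrected, over 3 SD above library mean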
CHT inh: inhibitors of human choline transporter CHT | Q9GZV3 | CHT-expressing cells, membrane potential dye, choline response; hits give low values | B-score at 10 µM | hit rate 0.86% among 310,000;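 active = B-score over 3 SD under the library average, and starting fluorescence ratio not unusually high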;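 note: choline stimulus applied at its EC90 after an EC20 pre-addition; B-score computed on integrated fluorescence ratio after choline addition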
TMEM16A inh: inhibitors of mouse TMEM16A calcium-activated chloride channel; hit rate 1.2% among 310,000; HEK293 TMEM16A/YFP iodide influx fluorescence, ionomycin; Q8BHY3; AID 588511; normalized B-score (activity score, 25-100; higher = stronger inhibition) at 10 µM;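 active = ratio plate-corrected score three or more library SD toward inhibition, starting fluorescence score within five deviations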;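 note: score derived from kinetic fluorescence span divided by baseline fluorescence per well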
ANO1 activ: mouse TMEM16A channel activation, primary screen; Q8BHY3; HEK293 TMEM16A/YFP-H148Q/I152L, iodide quench fluorescence; hits give low values; B-score at 10 µM; hit rate 0.3% among 340,000; AID 623877;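 active = fluorescence-ratio B-score plate-corrected deviation score at least 3 library SD below zero, with starting fluorescence score within 5 deviations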;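 note: channel opened by trigger with iodide after compound preincubation; score built on the fluorescence ratio of max minus min over baseline; more negative score means more quench and so TMEM16A activation or potentiation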
TMEM16A reconf: reconfirmed blocker of mouse TMEM16A calcium-activated chloride channel | shares compounds with TMEM16A inh | HEK293 TMEM16A/YFP-H148Q, iodide quench fluorescence; ionomycin added to raise cell calcium | inhibition, % at 10 µM | hit rate 39% among 2,300;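 active = mean duplicate percent inhibition, scaled so buffer wells are 0 and the reference blocker 100, over three buffer SD above buffer mean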
TMEM16A Ca cntr: counter-screen for TMEM16A inhibitors: effect on calcium mobilization; shares compounds with TMEM16A inh; TMEM16A/YFP HEK293, Fluo4 calcium mobilization; calcium response (% of ionomycin), % at 10 µM; hit rate 2% among 2,300; AID 652231;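 active = duplicate-averaged calcium signal over 20% of the ionomycin maximum, relative to buffer baseline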;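 note: each well's signal is peak minus trough fluorescence divided by its pre-addition baseline; 0% = buffer wells and 100% = ionomycin wells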
YFP-HEK293 quench: parental YFP-HEK293 iodide quench counter-screen activity | shares compounds with TMEM16A inh | ionomycin | YFP ratio F(max-min)/F0 at 10 µM | 2,300 tested, under 10 active;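 active = yellow fluorescent protein signal ratio exceeding the buffer control mean by over 5 SD of those controls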;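 note: ratio is mean of duplicate wells from kinetic YFP trace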
ClC-1 rat inh: blocks the rat ClC-1 voltage-dependent chloride channel. shares compounds with TMEM16A inh. CHO ClC-1-YFP, iodide influx fluorescence quench; iodide control reads 0, buffer control 100. ratio percent, % at 10 µM. 2,300 tested, under 10 active. AID 652236;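 active = duplicate-mean ratio percent above the mean of iodide-only control wells, which defines zero, plus 5 of their SD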;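 note: higher percent means stronger block of ClC-1 iodide influx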
Active calls of the source: *; i = inactive; / = no result shown.

SMILES | CHT PAM | CHT inh | TMEM16A inh | ANO1 activ | TMEM16A reconf | TMEM16A Ca cntr | YFP-HEK293 quench | ClC-1 rat inh
CCCc1ccc(C(=O)NC(=O)c2ccccc2O)cc1 | i | i | 100* | i | 34.5%* | 21.5%* | -0.731 | -5.0
CCN(C(=O)COC(=O)c1ccccc1Nc1cccc(C)c1C)C1CCS(=O)(=O)C1 (configuration not stated) | i | i | 100* | i | i | i | -0.923 | -8.5
C=CCn1c(C)cc(C(=O)CSc2nc3ccccc3[nH]2)c1C | i | i | 25* | i | 43.0%* | i | -0.967 | -20.0
O=C(COC(=O)c1ccc(O)cc1)Nc1cccc(S(=O)(=O)N2CCCCC2)c1 | i | i | 25* | i | i | i | -1.06 | -20.5
CCC(Cc1ccccc1)NS(=O)(=O)c1ccc2c(c1)NC(=O)CO2 (configuration not stated) | i | i | i | i | / | / | / | /
CCC1=NN(C(=O)c2ccc(Cl)cc2)C(O)(c2ccccc2)C1 (configuration not stated) | i | i | i | i | / | / | / | /
CC(C)C(c1nnnn1C1CCCCC1)N1CCN(c2ncccn2)CC1 (configuration not stated) | i | i | 100* | i | i | i | -1.22 | -14.0
CC(=O)c1cccc(S(=O)(=O)Nc2ccc3nc(C)sc3c2)c1 | i | i | 100* | i | i | i | -0.956 | -10.0
Cc1ccc(-c2nc3cccnc3o2)cc1NC(=O)COc1ccc(C(C)(C)C)cc1 | i | i | 25* | i | i | 21.0%* | -1.03 | -18.0
CCn1c(SCC(=O)Nc2ccccc2C(=O)OC)nnc1-c1ccc(N)cc1 | i | i | i | i | / | / | / | /
CCNS(=O)(=O)c1c(C)cc(N2CCCC2=O)cc1C | i | i | i | i | / | / | / | /
CN1CCN(CC(=O)Nc2nc(-c3ccccc3)cs2)CC1 | i | i | i | i | / | / | / | /
O=C(Nc1cccnc1)c1cccc(S(=O)(=O)Nc2ccccc2F)c1 | / | / | / | i | / | / | / | /
CCOc1ccc(Nc2cc(Nc3ccccc3OCC)nc(C=C(C#N)C#N)n2)cc1 | i | i | i | i | i | i | -1.31 | -2.5
O=c1c2ccccc2nc2n1C(CSc1ccccc1)CS2 (configuration not stated) | i | i | i | i | / | / | / | /
CC(=O)c1ccc(N2CCN(C(=O)Nc3ccc(C(C)C)cc3)CC2)cc1 | i | i | 100* | i | 29.0%* | i | -0.945 | -3.0
CCN(CC(=O)NCc1ccc(F)cc1)Cc1cc(=O)n2ccsc2n1 | i | i | i | i | / | / | / | /
Cc1cccc(C(=O)Nc2ccc(C(=O)N3CCCCC3C)cc2)c1 (configuration not stated) | i | i | i | i | / | / | / | /
CC(=O)N(/N=C/c1cccc(C)c1)c1nc(-c2ccc(Br)cc2)cs1 | i | i | i | i | / | / | / | /
CCn1c(=O)c(C(=O)NNC(=O)c2ccccc2F)c(O)c2ccccc21 | i | i | 25* | i | 22.0%* | 48.5%* | -1.19 | -5.5
CC1(C)c2ccccc2-c2nc3ccccc3cc2C1N1CCOCC1 (configuration not stated) | / | / | / | i | / | / | / | /
O=S(=O)(c1ccc2c(c1)OCCO2)N1CCN(c2ncnc3sccc23)CC1 | i | i | 25* | i | 17.0%* | i | -1.05 | -19.0
S=c1[nH]c2cc(-c3ccccc3)ccc2o1 | i | i | 25* | i | i | i | -1.03 | -9.5
COC(=O)CN(C)C(=O)c1ccc(OC)c(OC2CCN(C(C)C)CC2)c1 | i | i | i | i | / | / | / | /
COc1cc(Nc2ccccc2Cl)c([N+](=O)[O-])nc1[N+](=O)[O-] | i | i | i | i | / | / | / | /
SMILES | CHT PAM | CHT inh | TMEM16A inh | ANO1 activ | TMEM16A reconf | TMEM16A Ca cntr | YFP-HEK293 quench | ClC-1 rat inh
COc1ccc(C(=O)N2CCCC(c3nc(-c4cccs4)no3)C2)cc1 (configuration not stated) | i | i | 25* | i | i | i | -1.1 | -8.0
CCCCSc1oc(-c2ccco2)nc1S(=O)(=O)c1ccccc1 | i | i | 25* | i | i | i | -0.739 | -9.0
C[C@H](O)[C@@H](C(=O)N1CCN(C(=O)OC(C)(C)C)CC1)n1cc(CCCCNC(=O)OC(C)(C)C)nn1 | i | i | i | i | / | / | / | /
CCOc1ccccc1N1CCN(C2=C(NS(=O)(=O)c3cccs3)C(=O)c3ccccc3C2=O)CC1 | i | i | i | i | / | / | / | /
O=C1Nc2ccc(S(=O)(=O)N3CCCC3)c3cccc1c23 | i | i | i | i | / | / | / | /
O=C(CN1CCC(C(=O)c2ccc(F)cc2)CC1)Nc1ccc(F)cc1 | i | i | 100* | i | i | i | -1.02 | -7.5
Cc1cc(N2CCN(C)CC2)nc2ccc(NC(=S)NC3CC3)cc12 | i | i | i | i | / | / | / | /
O=S(=O)(NCC(c1ccco1)N1CCc2ccccc2C1)c1ccc(F)cc1 (configuration not stated) | i | i | 25* | i | 36.5%* | i | -0.934 | -27.5
O=S1(=O)CC/C(=N\O)c2ccccc21 | i | i | 25* | i | i | i | -1.17 | -3.5
Nc1cc(S(=O)(=O)Nc2ccc(Cl)cc2)ccc1N1CCOCC1 | i | i | 25* | i | i | i | -1.14 | -21.5
CCOC(=O)N1CCC(N(C(=O)Nc2ccc(Cl)c(Cl)c2)C(C)CC)CC1 (configuration not stated) | i | i | 25* | i | i | i | -1.08 | -11.0
COc1ccc(Cn2c(CCC(=O)Nc3ccc(CC#N)cc3)nc3cccnc32)cc1 | i | i | 25* | i | i | i | -1.07 | -6.0
O=C(O)COn1c(-c2ccccc2)nc2ccc([N+](=O)[O-])cc21 | i | i | i | i | / | / | / | /
COc1ccc(CCNc2cc(C)nc3c(-c4ccccc4)c(C)nn23)cc1OC | i | i | i | i | / | / | / | /
COc1ccc(CNC(=O)CCc2c[nH]c3ccccc23)cc1 | i | i | 100* | i | i | i | -1.1 | -10.0
CSc1nc2ncc3c(n2n1)CC1c2ccccc2CCN1C3=O (configuration not stated) | i | i | i | i | / | / | / | /
COc1ccccc1CCNC(=O)c1cccc(S(=O)(=O)NCc2ccccc2)c1 | i | i | i | i | / | / | / | /
Cc1ccc(S(=O)(=O)Nc2ccccc2C(=O)Nc2nc(-c3ccc(F)cc3)cs2)cc1 | i | i | 25* | i | 39.0%* | i | -1.2 | -17.0
